From the supplement of paper PMC11732987, “Enantioselective OTUD7B fragment discovery through chemoproteomics screening and high-throughput optimisation” (Communications Chemistry, 2025)

How the values were obtained:
Assay in all cases: log2 ratio of Biotin-Ahx-Ub-VS probe labelling (fragment/DMSO); higher = less target engagement (more negative = stronger competition), active = hit call of the paper (q ≤ 0.05, log2 ratio ≤ -1)
Details in all cases: compound concentration: 200 uM; treatment time: 3 h
[1] = target: T1, USP42 (UniProt Q9H9J4)
T1 sequence (whole entry): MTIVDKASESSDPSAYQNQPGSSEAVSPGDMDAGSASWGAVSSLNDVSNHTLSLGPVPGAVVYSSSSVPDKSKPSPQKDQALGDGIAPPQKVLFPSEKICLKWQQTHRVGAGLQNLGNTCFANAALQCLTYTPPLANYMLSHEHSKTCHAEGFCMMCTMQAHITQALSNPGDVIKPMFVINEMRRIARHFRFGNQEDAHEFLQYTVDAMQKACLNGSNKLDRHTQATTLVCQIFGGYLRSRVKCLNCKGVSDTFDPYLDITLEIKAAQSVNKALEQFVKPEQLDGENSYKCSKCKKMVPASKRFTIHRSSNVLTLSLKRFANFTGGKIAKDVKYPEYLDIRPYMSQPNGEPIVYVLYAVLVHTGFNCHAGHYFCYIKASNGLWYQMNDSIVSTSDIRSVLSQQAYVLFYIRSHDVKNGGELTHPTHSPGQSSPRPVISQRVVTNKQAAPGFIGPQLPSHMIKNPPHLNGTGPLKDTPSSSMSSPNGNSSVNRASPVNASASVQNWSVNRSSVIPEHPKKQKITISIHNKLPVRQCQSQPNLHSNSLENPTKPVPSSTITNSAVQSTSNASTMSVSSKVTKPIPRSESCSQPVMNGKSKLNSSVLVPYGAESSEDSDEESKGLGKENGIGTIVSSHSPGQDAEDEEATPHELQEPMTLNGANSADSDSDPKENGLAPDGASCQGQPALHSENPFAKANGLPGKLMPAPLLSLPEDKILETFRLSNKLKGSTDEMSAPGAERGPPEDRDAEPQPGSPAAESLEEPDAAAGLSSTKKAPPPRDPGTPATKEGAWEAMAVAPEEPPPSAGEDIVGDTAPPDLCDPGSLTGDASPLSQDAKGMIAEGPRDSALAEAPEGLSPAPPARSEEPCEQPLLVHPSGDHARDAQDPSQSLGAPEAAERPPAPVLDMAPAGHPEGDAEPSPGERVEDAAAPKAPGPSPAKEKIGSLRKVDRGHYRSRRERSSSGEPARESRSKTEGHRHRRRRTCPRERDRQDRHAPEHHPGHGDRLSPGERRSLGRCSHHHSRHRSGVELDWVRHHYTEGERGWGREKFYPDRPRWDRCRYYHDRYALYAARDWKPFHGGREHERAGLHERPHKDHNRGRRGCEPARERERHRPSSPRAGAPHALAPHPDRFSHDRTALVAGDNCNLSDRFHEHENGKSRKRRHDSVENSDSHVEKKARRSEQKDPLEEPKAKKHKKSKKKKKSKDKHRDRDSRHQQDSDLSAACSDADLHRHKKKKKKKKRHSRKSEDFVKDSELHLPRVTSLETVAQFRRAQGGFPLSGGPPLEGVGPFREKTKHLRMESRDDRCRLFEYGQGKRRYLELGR
Procedure, shortened: (§1)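 Using Biotin-Ahx-Ub-VS at 0.5 µM final for 1 h, DUBs were labelled in HEK293T lysate (495 µg per sample) that had first been treated in triplicate with fragment at 200 µM or vehicle for 3 h. NeutrAvidin enrichment, LysC and trypsin digestion and diaPASEF LC-MS/MS followed. Spectronaut label-free quantities were global-median-normalised. Values are average log2 fragment/vehicle ratios by unpaired t-test, using proteins with ≥2 unique peptides.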

[2] = target: USP46 (UniProt P62068)
Procedure, shortened: as §1

[3] = target: T2, USP47 (UniProt Q96K76)
T2 sequence (whole entry): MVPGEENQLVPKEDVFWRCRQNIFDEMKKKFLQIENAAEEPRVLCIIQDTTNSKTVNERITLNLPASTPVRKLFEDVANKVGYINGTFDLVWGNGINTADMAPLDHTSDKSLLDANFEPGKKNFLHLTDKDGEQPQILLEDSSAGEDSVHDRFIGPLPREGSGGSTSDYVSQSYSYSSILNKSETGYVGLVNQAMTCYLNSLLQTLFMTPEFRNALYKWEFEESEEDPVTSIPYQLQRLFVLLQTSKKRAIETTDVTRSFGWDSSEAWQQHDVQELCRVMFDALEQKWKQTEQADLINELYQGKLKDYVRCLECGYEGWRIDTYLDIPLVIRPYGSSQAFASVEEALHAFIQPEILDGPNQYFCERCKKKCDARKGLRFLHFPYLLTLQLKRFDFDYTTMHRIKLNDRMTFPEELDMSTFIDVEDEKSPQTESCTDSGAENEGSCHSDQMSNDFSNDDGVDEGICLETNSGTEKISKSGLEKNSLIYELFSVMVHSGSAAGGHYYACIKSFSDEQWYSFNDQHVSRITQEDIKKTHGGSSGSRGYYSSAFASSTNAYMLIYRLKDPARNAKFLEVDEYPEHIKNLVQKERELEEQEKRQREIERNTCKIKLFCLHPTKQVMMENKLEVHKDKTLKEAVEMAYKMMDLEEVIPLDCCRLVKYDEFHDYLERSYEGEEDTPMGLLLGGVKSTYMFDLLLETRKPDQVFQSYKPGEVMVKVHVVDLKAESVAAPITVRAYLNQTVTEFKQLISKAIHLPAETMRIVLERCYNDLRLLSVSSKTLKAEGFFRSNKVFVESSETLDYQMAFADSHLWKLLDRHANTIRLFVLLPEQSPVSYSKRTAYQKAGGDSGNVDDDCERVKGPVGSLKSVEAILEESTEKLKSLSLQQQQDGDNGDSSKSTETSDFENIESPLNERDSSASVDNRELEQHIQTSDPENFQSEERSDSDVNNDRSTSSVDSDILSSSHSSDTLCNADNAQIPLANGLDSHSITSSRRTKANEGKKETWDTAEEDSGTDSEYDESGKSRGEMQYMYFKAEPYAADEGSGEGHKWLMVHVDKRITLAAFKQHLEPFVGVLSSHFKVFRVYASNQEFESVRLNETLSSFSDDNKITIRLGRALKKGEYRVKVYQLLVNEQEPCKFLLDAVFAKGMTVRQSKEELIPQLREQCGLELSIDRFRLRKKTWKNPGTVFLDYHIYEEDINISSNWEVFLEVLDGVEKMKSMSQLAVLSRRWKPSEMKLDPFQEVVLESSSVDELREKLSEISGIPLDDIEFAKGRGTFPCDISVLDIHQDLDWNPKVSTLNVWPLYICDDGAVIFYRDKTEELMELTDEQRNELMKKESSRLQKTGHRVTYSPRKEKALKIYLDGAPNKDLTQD
Procedure, shortened: as §1

[4] = target: T3, USP48 (UniProt Q86UV5)
T3 sequence (whole entry): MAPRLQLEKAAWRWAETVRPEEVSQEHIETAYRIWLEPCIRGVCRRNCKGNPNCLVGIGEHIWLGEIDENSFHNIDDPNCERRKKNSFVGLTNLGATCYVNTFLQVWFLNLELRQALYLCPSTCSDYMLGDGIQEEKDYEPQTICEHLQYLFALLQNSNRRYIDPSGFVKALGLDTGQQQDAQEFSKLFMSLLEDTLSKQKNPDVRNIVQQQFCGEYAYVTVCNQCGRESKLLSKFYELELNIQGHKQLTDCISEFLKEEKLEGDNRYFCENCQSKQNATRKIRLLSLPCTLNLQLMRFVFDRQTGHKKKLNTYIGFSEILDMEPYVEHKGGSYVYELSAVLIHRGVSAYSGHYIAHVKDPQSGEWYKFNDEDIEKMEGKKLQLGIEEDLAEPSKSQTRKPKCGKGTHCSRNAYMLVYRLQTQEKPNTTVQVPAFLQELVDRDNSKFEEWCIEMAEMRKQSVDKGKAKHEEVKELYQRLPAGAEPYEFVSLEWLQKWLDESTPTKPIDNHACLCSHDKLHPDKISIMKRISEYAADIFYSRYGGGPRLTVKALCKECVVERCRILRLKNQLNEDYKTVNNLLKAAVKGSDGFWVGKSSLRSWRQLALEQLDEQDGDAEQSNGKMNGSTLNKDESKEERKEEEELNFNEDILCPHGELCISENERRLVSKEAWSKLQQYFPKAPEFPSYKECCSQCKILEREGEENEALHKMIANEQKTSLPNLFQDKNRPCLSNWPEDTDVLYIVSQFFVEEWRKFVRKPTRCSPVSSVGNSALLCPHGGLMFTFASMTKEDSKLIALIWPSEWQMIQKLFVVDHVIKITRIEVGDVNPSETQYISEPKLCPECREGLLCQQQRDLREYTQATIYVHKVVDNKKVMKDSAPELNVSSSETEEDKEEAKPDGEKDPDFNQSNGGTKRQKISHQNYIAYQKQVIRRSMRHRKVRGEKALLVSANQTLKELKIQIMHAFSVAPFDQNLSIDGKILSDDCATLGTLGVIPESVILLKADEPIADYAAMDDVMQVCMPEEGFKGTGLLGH
Procedure, shortened: as §1

[5] = target: T4, USP5 (UniProt P45974)
T4 sequence (whole entry): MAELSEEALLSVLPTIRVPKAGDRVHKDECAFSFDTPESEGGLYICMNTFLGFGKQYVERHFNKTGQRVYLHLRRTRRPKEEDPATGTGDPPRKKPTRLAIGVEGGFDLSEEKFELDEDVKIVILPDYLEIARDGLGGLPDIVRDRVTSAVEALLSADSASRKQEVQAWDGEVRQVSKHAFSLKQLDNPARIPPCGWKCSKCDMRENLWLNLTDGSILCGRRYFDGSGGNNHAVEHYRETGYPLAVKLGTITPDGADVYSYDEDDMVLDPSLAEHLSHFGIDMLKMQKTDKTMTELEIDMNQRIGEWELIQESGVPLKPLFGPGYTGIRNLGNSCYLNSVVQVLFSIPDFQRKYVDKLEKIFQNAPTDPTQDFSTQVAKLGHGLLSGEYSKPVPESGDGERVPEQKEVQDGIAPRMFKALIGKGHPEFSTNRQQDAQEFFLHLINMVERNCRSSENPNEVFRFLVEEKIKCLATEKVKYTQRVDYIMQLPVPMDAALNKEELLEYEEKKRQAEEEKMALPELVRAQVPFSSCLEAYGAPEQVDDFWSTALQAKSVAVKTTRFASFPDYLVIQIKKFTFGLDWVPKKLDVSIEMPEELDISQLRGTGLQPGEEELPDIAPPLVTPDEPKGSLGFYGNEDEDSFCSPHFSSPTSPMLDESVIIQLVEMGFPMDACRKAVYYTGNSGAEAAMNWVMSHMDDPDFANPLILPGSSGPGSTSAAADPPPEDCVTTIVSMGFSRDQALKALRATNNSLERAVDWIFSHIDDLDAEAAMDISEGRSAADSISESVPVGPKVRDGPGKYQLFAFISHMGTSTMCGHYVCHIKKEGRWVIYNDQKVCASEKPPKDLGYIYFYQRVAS
Procedure, shortened: as §1

[6] = target: USP54 (UniProt Q70EL1)
Procedure, shortened: as §1

[7] = target: USP7 (UniProt Q93009)
Procedure, shortened: as §1

[8] = target: T5, USP8 (UniProt P40818)
T5 sequence (whole entry): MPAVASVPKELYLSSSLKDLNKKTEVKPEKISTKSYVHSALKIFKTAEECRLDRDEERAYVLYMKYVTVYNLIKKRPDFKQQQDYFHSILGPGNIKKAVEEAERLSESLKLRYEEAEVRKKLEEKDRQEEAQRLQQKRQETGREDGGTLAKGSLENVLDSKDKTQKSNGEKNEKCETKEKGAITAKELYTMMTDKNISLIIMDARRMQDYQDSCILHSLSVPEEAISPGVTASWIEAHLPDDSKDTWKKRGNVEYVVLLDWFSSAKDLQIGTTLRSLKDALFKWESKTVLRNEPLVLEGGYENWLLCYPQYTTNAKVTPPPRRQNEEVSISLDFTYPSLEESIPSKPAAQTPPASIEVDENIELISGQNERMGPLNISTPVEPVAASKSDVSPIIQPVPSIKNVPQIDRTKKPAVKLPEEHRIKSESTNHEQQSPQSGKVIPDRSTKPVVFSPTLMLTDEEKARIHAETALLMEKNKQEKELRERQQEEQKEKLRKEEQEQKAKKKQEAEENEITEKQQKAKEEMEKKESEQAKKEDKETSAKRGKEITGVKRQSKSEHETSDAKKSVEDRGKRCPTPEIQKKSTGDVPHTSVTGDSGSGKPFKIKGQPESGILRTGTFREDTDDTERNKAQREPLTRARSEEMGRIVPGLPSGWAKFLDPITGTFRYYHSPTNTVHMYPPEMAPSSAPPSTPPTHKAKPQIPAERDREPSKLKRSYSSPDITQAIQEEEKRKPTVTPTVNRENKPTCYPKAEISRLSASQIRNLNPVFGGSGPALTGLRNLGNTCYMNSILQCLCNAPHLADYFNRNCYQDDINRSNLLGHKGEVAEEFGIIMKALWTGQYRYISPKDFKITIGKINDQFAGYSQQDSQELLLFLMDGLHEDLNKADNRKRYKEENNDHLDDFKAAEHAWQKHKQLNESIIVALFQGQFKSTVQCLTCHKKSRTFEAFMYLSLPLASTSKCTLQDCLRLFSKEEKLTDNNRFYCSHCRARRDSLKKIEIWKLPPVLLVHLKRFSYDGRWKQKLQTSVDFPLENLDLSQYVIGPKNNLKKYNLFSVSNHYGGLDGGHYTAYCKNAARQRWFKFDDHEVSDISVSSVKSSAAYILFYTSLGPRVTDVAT
Procedure, shortened: as §1

[9] = target: USP9X (UniProt Q93008)
Procedure, shortened: as §1

[10] = target: UniProt O00487
Procedure, shortened: as §1

Measured: log2 ratio of Biotin-Ahx-Ub-VS probe labelling

UniProt O00487, sequence (O00487 whole entry): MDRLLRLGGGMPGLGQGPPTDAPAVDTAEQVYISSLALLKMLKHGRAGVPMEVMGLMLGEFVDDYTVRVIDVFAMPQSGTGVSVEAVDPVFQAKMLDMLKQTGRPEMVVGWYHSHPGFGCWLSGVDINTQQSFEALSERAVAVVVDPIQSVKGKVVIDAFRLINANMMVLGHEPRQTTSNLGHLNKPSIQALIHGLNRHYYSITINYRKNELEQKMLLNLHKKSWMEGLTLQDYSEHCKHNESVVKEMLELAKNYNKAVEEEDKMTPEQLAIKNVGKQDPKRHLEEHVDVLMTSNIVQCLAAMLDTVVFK
USP46, sequence (P62068 whole entry): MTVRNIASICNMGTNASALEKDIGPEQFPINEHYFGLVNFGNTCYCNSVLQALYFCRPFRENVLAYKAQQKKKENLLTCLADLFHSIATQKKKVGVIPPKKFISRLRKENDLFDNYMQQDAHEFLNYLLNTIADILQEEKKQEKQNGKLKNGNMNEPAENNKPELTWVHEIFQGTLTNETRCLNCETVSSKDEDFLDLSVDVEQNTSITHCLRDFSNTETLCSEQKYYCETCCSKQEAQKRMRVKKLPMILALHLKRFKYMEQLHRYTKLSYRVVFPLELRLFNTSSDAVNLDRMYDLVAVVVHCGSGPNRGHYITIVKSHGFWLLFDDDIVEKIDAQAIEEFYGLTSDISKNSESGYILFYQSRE
USP9X, sequence (Q93008 whole entry): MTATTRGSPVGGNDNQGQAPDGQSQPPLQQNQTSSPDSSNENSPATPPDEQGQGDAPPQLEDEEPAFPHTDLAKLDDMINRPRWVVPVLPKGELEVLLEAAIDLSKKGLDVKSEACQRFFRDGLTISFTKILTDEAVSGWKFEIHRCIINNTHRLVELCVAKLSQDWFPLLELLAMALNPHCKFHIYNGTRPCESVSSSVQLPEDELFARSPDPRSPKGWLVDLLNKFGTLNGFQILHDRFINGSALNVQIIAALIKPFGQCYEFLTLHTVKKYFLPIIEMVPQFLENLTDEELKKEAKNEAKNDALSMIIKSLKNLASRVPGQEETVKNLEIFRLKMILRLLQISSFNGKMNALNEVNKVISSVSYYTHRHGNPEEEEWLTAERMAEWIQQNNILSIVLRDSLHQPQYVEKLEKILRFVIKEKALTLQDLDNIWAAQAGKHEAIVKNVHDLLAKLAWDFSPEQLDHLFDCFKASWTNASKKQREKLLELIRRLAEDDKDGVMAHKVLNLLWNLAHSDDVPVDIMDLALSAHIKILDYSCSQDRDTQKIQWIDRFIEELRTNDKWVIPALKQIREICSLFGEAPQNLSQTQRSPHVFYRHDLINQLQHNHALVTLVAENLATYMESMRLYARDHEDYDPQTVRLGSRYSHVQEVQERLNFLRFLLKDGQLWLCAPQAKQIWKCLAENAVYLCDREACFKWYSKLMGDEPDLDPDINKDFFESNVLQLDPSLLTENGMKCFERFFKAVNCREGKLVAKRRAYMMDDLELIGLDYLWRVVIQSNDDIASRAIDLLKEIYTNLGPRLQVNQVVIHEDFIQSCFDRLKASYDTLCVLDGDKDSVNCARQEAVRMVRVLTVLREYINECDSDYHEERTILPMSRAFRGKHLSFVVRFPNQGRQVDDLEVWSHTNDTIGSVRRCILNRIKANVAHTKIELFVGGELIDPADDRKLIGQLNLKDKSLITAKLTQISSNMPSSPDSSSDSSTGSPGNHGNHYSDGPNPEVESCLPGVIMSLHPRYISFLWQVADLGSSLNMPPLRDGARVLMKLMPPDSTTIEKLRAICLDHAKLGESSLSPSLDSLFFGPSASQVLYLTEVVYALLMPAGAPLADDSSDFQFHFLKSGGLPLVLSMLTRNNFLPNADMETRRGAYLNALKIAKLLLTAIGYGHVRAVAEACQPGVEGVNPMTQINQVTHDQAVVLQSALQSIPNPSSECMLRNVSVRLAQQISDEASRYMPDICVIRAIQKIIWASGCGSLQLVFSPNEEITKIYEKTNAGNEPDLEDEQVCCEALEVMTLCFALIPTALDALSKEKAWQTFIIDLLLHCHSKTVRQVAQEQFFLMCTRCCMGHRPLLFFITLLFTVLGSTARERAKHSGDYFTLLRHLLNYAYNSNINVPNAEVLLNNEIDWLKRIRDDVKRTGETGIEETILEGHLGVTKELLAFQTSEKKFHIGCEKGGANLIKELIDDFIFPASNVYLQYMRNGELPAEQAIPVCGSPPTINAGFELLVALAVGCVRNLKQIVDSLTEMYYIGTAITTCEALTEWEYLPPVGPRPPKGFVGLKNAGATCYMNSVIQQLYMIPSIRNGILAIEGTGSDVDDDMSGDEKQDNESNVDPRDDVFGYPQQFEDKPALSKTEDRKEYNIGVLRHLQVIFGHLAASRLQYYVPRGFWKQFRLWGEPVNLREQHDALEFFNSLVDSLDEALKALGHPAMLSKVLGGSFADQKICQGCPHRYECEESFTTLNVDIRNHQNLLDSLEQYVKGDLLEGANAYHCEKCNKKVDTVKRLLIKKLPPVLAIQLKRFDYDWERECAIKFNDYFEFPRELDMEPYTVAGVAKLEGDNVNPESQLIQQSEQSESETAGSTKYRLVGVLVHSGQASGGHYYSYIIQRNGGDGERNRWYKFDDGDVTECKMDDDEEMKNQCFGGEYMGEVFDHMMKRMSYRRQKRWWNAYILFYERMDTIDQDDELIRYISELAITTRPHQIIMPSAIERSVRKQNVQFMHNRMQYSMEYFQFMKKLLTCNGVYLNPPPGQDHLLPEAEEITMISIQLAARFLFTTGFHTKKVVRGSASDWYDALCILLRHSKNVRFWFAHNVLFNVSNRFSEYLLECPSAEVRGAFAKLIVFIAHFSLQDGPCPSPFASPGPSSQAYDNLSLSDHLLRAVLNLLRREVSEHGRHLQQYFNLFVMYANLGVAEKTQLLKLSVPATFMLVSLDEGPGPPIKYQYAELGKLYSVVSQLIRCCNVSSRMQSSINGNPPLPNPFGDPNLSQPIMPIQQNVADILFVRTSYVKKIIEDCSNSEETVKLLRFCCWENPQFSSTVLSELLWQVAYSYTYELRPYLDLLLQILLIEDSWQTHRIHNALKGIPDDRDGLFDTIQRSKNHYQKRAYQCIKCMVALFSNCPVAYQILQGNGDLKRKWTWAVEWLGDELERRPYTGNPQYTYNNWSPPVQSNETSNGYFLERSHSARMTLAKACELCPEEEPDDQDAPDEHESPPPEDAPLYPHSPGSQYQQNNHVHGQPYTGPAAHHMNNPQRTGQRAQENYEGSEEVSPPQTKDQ
USP7, sequence (Q93009 whole entry, looked up): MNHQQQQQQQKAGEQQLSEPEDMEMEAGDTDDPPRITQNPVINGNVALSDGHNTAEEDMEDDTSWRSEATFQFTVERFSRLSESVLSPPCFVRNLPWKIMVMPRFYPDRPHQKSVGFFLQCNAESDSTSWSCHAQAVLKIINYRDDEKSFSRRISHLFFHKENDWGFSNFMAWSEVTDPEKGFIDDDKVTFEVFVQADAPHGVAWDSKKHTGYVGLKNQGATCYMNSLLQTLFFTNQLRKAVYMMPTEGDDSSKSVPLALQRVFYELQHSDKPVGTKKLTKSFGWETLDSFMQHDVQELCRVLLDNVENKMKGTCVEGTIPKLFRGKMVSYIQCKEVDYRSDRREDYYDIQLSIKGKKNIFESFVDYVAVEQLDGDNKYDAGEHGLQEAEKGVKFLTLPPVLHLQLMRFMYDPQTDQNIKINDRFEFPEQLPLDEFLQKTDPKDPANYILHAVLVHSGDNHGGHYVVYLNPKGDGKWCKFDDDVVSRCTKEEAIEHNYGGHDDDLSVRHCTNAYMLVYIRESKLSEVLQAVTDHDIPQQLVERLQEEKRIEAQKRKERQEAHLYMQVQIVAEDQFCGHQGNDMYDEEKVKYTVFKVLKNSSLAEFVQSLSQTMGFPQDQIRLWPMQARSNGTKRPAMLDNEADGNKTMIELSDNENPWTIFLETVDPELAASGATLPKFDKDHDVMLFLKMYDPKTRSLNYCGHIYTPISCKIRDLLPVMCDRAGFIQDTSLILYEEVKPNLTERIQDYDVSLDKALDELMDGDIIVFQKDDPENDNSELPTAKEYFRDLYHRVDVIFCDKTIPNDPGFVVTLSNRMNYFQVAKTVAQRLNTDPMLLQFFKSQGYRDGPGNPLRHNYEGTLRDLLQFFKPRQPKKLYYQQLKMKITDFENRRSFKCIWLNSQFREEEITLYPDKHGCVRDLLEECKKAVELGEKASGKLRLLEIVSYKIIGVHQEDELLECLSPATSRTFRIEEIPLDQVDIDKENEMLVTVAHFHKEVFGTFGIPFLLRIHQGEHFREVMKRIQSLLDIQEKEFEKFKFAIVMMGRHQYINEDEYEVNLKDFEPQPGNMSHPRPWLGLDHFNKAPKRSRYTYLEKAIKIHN

O=C(CCl)Nc1cc(Cl)ccc1C(=O)O
inactive: [1] -0.11 | [2] 0.0628 | [3] 0.0765 | [4] 0.232 | [5] 0.436 | [6] 0.0975 | [7] 0.19 | [8] -0.256 | [9] -0.165 | [10] -0.0135

CCc1c[nH]c(CNC(=O)CCl)n1.Cl
inactive: [1] 0.203 | [2] -0.136 | [3] -0.108 | [4] -0.267 | [5] -0.335 | [6] 0.304 | [7] -0.288 | [8] -0.335 | [9] -0.236 | [10] -0.193

Cc1ccc(-c2nnc(C)[nH]2)c(NC(=O)CCl)c1
inactive: [1] 0.00752 | [2] 0.277 | [3] -0.177 | [4] -0.239 | [5] 0.0867 | [6] -0.227 | [7] -0.138 | [8] 0.112 | [9] -0.0335 | [10] -0.138
